For assay [1], the target named is Glucocorticoid receptor (Homo sapiens) (UniProt P04150). The assay is described as follows: GR-EFC Redistribution (AID 451). Further: potency means the concentration at half of the fitted maximal effect. To be noted: CHO-K1 GR-EFC translocation, beta-gal luminescence, 2 h. The method in brief: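 CHO-K1 cells stably expressing nuclear-localized β-gal enzyme acceptor and GR fused C-terminally to the enzyme donor fragment; ligand-driven nuclear translocation restores β-gal by complementation. Compounds titrated up to 46 uM final, 2 h at 37 °C; luminescence read.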
Sequence of Glucocorticoid receptor (Homo sapiens) (P04150 whole entry, looked up, the tested form may be a part): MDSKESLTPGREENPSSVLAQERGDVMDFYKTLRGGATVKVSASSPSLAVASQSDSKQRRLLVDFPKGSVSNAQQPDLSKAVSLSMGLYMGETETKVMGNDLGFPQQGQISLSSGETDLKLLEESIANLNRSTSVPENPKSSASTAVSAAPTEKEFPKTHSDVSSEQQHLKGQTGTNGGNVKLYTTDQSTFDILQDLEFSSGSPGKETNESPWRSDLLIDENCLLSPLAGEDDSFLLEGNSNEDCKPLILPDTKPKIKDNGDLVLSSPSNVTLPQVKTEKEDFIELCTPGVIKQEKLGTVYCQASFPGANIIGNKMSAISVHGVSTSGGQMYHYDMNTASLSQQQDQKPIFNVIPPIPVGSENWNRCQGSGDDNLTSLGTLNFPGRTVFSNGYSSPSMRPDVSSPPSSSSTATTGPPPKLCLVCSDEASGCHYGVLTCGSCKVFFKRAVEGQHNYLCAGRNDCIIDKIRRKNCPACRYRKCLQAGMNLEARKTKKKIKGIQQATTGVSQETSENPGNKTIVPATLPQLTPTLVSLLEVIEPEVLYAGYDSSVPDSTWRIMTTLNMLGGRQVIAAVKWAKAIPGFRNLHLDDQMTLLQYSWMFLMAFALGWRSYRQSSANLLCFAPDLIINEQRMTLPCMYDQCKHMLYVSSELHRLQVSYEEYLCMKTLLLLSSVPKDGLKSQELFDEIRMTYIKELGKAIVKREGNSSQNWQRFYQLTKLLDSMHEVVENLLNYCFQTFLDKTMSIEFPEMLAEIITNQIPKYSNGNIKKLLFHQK

In assay [2] the target is Mitogen-activated protein kinase 10 (Mus musculus) (UniProt Q61831). The assay is described as follows: JNK3 AlphaScreen Assay (AID 530; active means well fitted curve in either direction with a large enough effect, not every such curve was filed as active;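 further: kinase came from lysate of stimulated human HepG2 cells; signal reports phosphorylation of biotinylated GST-cJun 1-79 at Ser73 with 10 µM ATP; on the % scale 0 is the no-effect control and ±100 the full control effect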). To be noted: JNK3 lysate, c-Jun phosphorylation; series mostly up to 57.1 µM. The method in brief:
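JNK3 came from HepG2 lysates pre-activated with IL-1beta and TNF-alpha and phosphorylated biotinylated GST-cJun (1-79) at 10 uM ATP, pH 7.6, room temperature. Compounds were titrated. AlphaScreen signal used anti-phospho-cJun (Ser73) antibody.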

The nature of assay [3]: Cell Viability - N2a (AID 540; active means well fitted curve in the direction sought with a large enough effect; an effect the other way counts as inactive or inconclusive;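 further: plate controls were DMSO alone for no effect and tamoxifen control for full effect; nearly all actives have a fitted effect of over 45% in size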). To be noted: N2a mouse neuroblastoma cell viability; activity change, negative = cytotoxicity: at 92.2 µM (top of the series). The gist of the method:
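Mouse neuroblastoma N2a cells (1500/well) were preincubated 5 hr at 37 °C, then exposed to compounds for 40 hr at 37 °C in complete medium. Viability was read as intracellular ATP by CellTiter-Glo luminescence; AC50 from Hill fits.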

Assay [4] can be described thus: Cell Viability - NIH 3T3 (AID 541; active means well fitted curve in the direction sought with a large enough effect; an effect the other way counts as inactive or inconclusive; further: nearly all actives have a fitted effect of over 25% in size; further: potency means the concentration at half of the fitted maximal effect;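 on activity change, negative = cytotoxicity: plate controls were DMSO alone for no effect and tamoxifen positive control for full effect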). To be noted: NIH 3T3 cell viability, qHTS; activity change, negative = cytotoxicity: at 92.2 µM (top of the series). The gist of the method: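 NIH 3T3 mouse embryo fibroblasts (1000 cells/well) were plated in complete medium and treated with compound for 40 hr at 37 °C. Viability was read as intracellular ATP by CellTiter-Glo luminescence; AC50 values came from Hill-equation fits of concentration-response data.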

Assay [5] can be described thus: Cell Viability - HUV-EC-C (AID 542; active means well fitted curve in the direction sought with a large enough effect; an effect the other way counts as inactive or inconclusive; further: on the % scale 0 is the no-effect control and ±100 the full control effect; nearly all actives have a fitted effect of over 35% in size). Particulars: HUV-EC-C endothelial cell viability, qHTS; series mostly up to 92.2 µM. The gist of the method: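 HUV-EC-C normal human vascular endothelial cells, 1000 cells/well, pre-incubated 5 hr at 37 °C, then exposed to compounds for 40 hr at 37 °C in complete medium. Viability measured as intracellular ATP by CellTiter-Glo luminescence; AC50 from Hill fits.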

A short description of assay [6]: Cell Viability - H-4-II-E (AID 543; active means well fitted curve in the direction sought with a large enough effect; an effect the other way counts as inactive or inconclusive; further: on the % scale 0 is the no-effect control and ±100 the full control effect; nearly all actives have a fitted effect of over 35% in size). To be noted: H-4-II-E rat hepatoma viability; series mostly up to 92.2 µM. The gist of the method:
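Rat hepatoma H-4-II-E cells (1500/well) were plated, incubated 5 hr at 37 °C, then exposed to compounds for 40 hr at 37 °C. Cellular ATP was read by CellTiter-Glo luminescence; AC50 came from Hill-equation fits of concentration-response data.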

A short description of assay [7]: Cell Viability - SH-SY5Y (AID 544; active means well fitted curve in the direction sought with a large enough effect; an effect the other way counts as inactive or inconclusive; further: nearly all actives have a fitted effect of over 55% in size). To be noted: SH-SY5Y neuroblastoma cell viability; viability change, negative = cytotoxic: at 92.2 µM (top of the series). The gist of the method: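 Human neuroblastoma SH-SY5Y cells (1500/well) in complete medium were exposed to compounds for 40 hr at 37 °C; intracellular ATP was then quantified by CellTiter-Glo luminescence after 20 min at room temperature. AC50 came from Hill-equation concentration-response fits.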

Assay [8] in a line: Cell Viability - Renal Proximal Tubule (AID 545; active means well fitted curve in the direction sought with a large enough effect; an effect the other way counts as inactive or inconclusive; further: nearly all actives have a fitted effect of over 40% in size). Particulars: renal proximal tubule cells viability, primary cells of rat origin; series mostly up to 91.7 µM. The method in brief: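 Rat renal proximal tubule primary cells, 1000/well, exposed to compounds for 40 hr at 37 °C in complete medium; cellular ATP read by CellTiter-Glo luminescence. AC50 from concentration-response fitted with standard Hill equation.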

Assay [9] can be described thus: Cell Viability - Mesenchymal (AID 546; active means well fitted curve in the direction sought with a large enough effect; an effect the other way counts as inactive or inconclusive;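 further: cells exposed to compound for 40 hours before reading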). To be noted: mesenchymal cells viability, qHTS; series mostly up to 91.7 µM. The method in brief:
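Normal human renal glomerulus-derived kidney mesenchymal cells, 1000 per well in complete medium, were treated with compounds for 40 hr at 37 °C. Viability was read as intracellular ATP by CellTiter-Glo luminescence; AC50 values came from Hill-equation fits of qHTS concentration-response data.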

Assay [10] has as its target 3',5'-cyclic-AMP phosphodiesterase 4B (Homo sapiens) (UniProt Q07343). The assay is described as follows: qHTS Assay for Inhibitors of PDE-IV (AID 607; active means well fitted activation curve with a large enough effect in the main read-out, with a control signal flat, not every such curve was filed as active; further: % of control where 0% means no effect). To be noted: HEK293 ACTOne CNG channel cells, membrane potential fluorescence; series mostly up to 22.9 µM. The method in brief: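 ACTOne HEK293 cells carry a modified cAMP-gated CNG channel and express endogenous PDE4; plated 1000 cells/well, compounds up to 22.9 uM final. Membrane-potential dye fluorescence (ex 535/em 590) was read; parental cells received 10 uM forskolin + 100 uM RO 20-1724.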

Assay [11] can be described thus: Cellular Toxicity (caspase-3) HepG2 (AID 654; active means well fitted curve in the direction sought with a large enough effect; an effect the other way counts as inactive or inconclusive;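 further: cells exposed to compound for 16 hours before reading; 0% = DMSO alone and 100% = caspase signal from 100 µM tamoxifen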). To be noted: HepG2 caspase-3 activation, luminescence, 0% = DMSO only, 100% = tamoxifen; series mostly up to 92.2 µM. The method in brief:
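HepG2 cells (1500/well) in complete medium were treated with compounds for 16 hr at 37 °C. Caspase-3/7 activity was then read as luminescence from peptide-aminoluciferin cleavage. AC50 came from Hill fits, normalized to DMSO and 100 uM tamoxifen.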

Assay [12] in a line: Cellular Toxicity (caspase-3) Jurkat (AID 655; active means well fitted curve in the direction sought with a large enough effect; an effect the other way counts as inactive or inconclusive;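 further: cells exposed to compound for 16 h at 37 °C before reading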). To be noted: Jurkat caspase-3 activation, luminescence; series mostly up to 92.2 µM. The method in brief: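 Jurkat cells (5000/well) in complete medium exposed 16 h at 37 C; caspase-3/7 activity read by Caspase-Glo luminescence after 20 min at room temperature. Normalized to DMSO and 100 uM tamoxifen; AC50 from Hill fits.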
Assay [13] can be described thus: Cellular Toxicity (caspase-3) HUV-EC-C (AID 656; active means well fitted curve in the direction sought with a large enough effect; an effect the other way counts as inactive or inconclusive). To be noted: HUV-EC-C cells, caspase-3 activation (apoptosis), vehicle = 0, 100 µM tamoxifen = 100%; series mostly up to 92.2 µM. The method in brief:
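HUV-EC-C cells (1000/well) in complete medium, compound-treated 16 h at 37 °C; caspase-3/7 activity read by Caspase-Glo 3/7 luminescence. Normalized to DMSO (basal) and 100 uM tamoxifen (100%); AC50 from Hill-equation concentration-response fits.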

Assay [14] can be described thus: Cellular Toxicity (caspase-3) SHSY5Y (AID 657; active means well fitted curve in the direction sought with a large enough effect; an effect the other way counts as inactive or inconclusive). Particulars: SH-SY5Y caspase-3 activation, DMSO zero, 10 µM staurosporine = 100%; series mostly up to 91.7 µM. The gist of the method: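 SH-SY5Y human neuroblastoma cells, 1500/well, exposed to compound for 16 hours at 37 °C in complete medium. Caspase-3/7 activity read by Caspase-Glo luminescence after 1 hr at room temperature, normalized to DMSO and 10 uM staurosporine; AC50 from Hill fit.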

Assay [15] is described as follows: Cellular Toxicity (caspase-3) BJ (AID 658; active means well fitted curve in the direction sought with a large enough effect; an effect the other way counts as inactive or inconclusive). To be noted: BJ fibroblasts, luminescence, normalized: DMSO 0%, staurosporine 100%; series mostly up to 91.7 µM. The gist of the method:
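Luminescent aminoluciferin-substrate cleavage reports caspase 3/7 activity in normal human BJ fibroblasts after 16 hr compound exposure at 37 °C. Normalized to DMSO (basal) and 10 uM staurosporine (100%); AC50 from Hill fit of concentration-response.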

Assay [16] is described as follows: Cellular Toxicity (caspase-3) Mesangial (AID 660; active means well fitted curve in the direction sought with a large enough effect; an effect the other way counts as inactive or inconclusive;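 further: cells exposed to compound for 16 h before the caspase read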). Particulars: mesangial cells, normalized: DMSO 0%, 100 µM tamoxifen 100%; series mostly up to 91.7 µM. The gist of the method: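 Human renal glomerular mesangial cells (1000/well) were treated with compounds for 16 h at 37 °C in complete medium, then caspase 3/7 activity was read by Caspase-Glo luminescence. Data were normalized to DMSO and 100 uM tamoxifen; AC50 from Hill fits.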

Assay [17] can be described thus: Cellular Toxicity (caspase-3) H-4-II-E (AID 663; active means well fitted curve in the direction sought with a large enough effect; an effect the other way counts as inactive or inconclusive;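 further: cells exposed to compound for 16 hr before readout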). To be noted: H-4-II-E rat hepatoma, scaled: DMSO 0%, 100 µM tamoxifen 100%; series mostly up to 92.2 µM. The method in brief: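 Luminescence from caspase-cleaved aminoluciferin substrate, read 20 min after reagent addition, reports caspase 3/7 activation in rat H-4-II-E cells after 16 hr compound exposure. Normalized to DMSO (basal) and 100 uM tamoxifen (100%); AC50 from Hill fits.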

The nature of assay [18]: Cellular Toxicity (caspase-3) Hek293 (AID 664; active means well fitted curve in the direction sought with a large enough effect; an effect the other way counts as inactive or inconclusive;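 further: cells exposed to compound for 16 h at 37 °C before readout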). To be noted: HEK293 caspase-3 activation; caspase-3 activation: at 92.2 µM (top of the series), DMSO = 0%, 100 µM tamoxifen = 100%. The method in brief:
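HEK293 cells were exposed to compounds in complete medium for 16 hr at 37 °C, then caspase-3/7 activity was read by Caspase-Glo 3/7 luminescence after 20 min at room temperature. Data normalized to DMSO and 100 uM tamoxifen; AC50 from Hill fits.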

Assay [19] can be described thus: Cellular Toxicity (caspase-3) N2a (AID 665; active means well fitted curve in the direction sought with a large enough effect; an effect the other way counts as inactive or inconclusive;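 further: compound exposure lasted 16 h at 37 °C before readout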). To be noted: N2a cells, luminescence, normalized: DMSO 0%, 10 µM staurosporine 100%; series mostly up to 92.2 µM. The method in brief:
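Mouse N2a neuroblastoma cells (1500/well) were treated with compounds for 16 h at 37 °C, then caspase-3/7 activity was read by Caspase-Glo luminescence after 1 h at room temperature. Data were normalized to DMSO and 10 uM staurosporine; AC50 from Hill fits.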

In assay [20] the target is Glucocorticoid receptor (Homo sapiens) (UniProt P04150). The assay is described as follows: GR-GFP Redistribution (AID 450;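 active means compounds whose dose series gives a full or clear partial fitted curve of increased nuclear translocation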; further: potency means the concentration at half of the fitted maximal effect). Particulars: U2OS GR-GFP nuclear translocation, laser cytometry, 2 h.

Each structure is given as a SMILES string. Several values for one entry are separate records, joined by “and”; a condition that tells them apart may be missing. Equal values may be shown once. Values without a mark were called inactive. Results filed as inconclusive are left out. Activity calls are given as the source filed them. Unless noted, the call rests on the fitted dose curve.

Sequence of 3',5'-cyclic-AMP phosphodiesterase 4B (Homo sapiens) (Q07343 whole entry, looked up): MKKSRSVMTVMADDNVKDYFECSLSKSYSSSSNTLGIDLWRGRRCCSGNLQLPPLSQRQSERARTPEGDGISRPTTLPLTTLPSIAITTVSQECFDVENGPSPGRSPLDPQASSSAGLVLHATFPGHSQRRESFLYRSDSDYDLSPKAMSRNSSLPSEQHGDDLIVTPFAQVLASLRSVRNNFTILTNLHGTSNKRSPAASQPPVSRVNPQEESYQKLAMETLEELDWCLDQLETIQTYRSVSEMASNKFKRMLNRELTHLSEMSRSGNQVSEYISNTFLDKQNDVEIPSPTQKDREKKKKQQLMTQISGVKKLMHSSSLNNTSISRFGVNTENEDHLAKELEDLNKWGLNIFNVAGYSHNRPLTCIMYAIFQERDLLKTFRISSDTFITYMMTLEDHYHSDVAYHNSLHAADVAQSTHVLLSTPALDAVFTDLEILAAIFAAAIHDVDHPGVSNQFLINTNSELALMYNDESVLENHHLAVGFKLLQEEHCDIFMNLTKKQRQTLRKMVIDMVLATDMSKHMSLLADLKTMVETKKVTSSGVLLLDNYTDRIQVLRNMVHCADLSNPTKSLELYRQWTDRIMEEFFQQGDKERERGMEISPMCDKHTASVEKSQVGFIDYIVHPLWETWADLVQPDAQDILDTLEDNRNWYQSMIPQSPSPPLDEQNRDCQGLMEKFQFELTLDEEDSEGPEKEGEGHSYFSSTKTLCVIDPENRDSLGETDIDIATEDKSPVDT

Consider `CCC1(c2ccccc2)C(=O)NCNC1=O`, for which, in assay [1], the Potency was > 46 µM and > 20.6 µM. Also, the result in assay [2], in [5], in assay [9], in [11], in [13] and in assay [14] was inactive. In addition, the result in [15], in [16], in [17] and in [19] was inactive. For the same compound, in assay [3], the activity change, negative = cytotoxicity is -14.7%. Besides, the Potency result in [4], in assay [6], in assay [7], in assay [8], in assay [10] and in assay [12] was “inactive” each time. Moreover, the Potency result in assay [18] was “inactive”.
Consider `CN(C)CCC=C1c2ccccc2C=Cc2ccccc21`, for which, in [1], the Potency is > 46 µM and > 20.6 µM and > 9.22 µM. The call in assay [2] was inactive. In [10], the Potency result was “inactive”.
Turning to `NCCCCCC(=O)O`, the Potency in assay [1] was > 46 µM and > 20.6 µM. Further, in [2], the compound was called inactive. The Potency result in assay [10] is “inactive”.
As to `CN(C)CCCN1c2ccccc2CCc2ccc(Cl)cc21`, the Potency in [1] was > 46 µM and > 20.6 µM. In addition, the compound was called inactive in assay [2]. In addition, the Potency entry in assay [10] was “inactive”.
`O=C(c1ccc(F)cc1)C1CCN(CCn2c(=O)[nH]c3ccccc3c2=O)CC1`: the Potency in assay [1] was > 46 µM and > 20.6 µM. Besides, in [2], the compound was classed as inactive. Besides, the Potency result in [10] is “inactive”.
As to `O=C(c1ccc(OCCN2CCCCC2)cc1)c1c(-c2ccc(O)cc2)sc2cc(O)ccc12`, the Potency in assay [20] was > 46 µM and > 20.6 µM; in [1], > 46 µM and > 20.6 µM. For the same compound, the Potency result in assay [10] was “inactive”.
For the compound `Cc1cc(C(C)(C)C)cc(C)c1CC1=NCCN1`, the Potency in assay [20] was > 46 µM and > 20.6 µM; in assay [1], > 46 µM and > 20.6 µM. The outcome in [2] was inactive. The Potency entry in [10] is “inactive”.
As to `O=c1c(-c2ccc(O)cc2)coc2cc(O)cc(O)c12`, the Potency is > 46 µM in [20], > 46 µM in assay [1] and 25.1 µM (active) in [4]. For the same compound, the compound was classed as inactive in assay [2], in assay [5], in assay [11], in [13], in assay [15] and in assay [16]. The compound was called inactive in assay [17] and in assay [19]. In addition, in assay [3], the activity change, negative = cytotoxicity is 0.0672%. Moreover, the viability change, negative = cytotoxic in assay [7] is -86.9% (active). In addition, the Potency entry in [10], in assay [12] and in [18] was “inactive” each time.
In the case of `NC12CC3CC(CC(C3)C1)C2`, in [1], the Potency is > 46 µM and > 20.6 µM. In assay [2], the compound was called inactive. In addition, the Potency result in assay [10] was “inactive”.
Regarding `NC(=O)NO`, the Potency in [20] and in [1] was > 46 µM in each case. Besides, the compound was classed as inactive in assay [2]. Besides, in assay [10], the Potency entry is “inactive”.
`CC[N+](CC)(CC)CCOc1cccc(OCC[N+](CC)(CC)CC)c1OCC[N+](CC)(CC)CC`: in assay [1], the Potency is > 46 µM and > 20.6 µM. For the same compound, the compound was classed as inactive in assay [2]. Besides, the Potency entry in [10] was “inactive”.
With `O=C(Nc1ccc([N+](=O)[O-])cc1Cl)c1cc(Cl)ccc1O`, in [1], the Potency is > 46 µM and > 20.6 µM. Moreover, the result in assay [2] was inactive.
For the compound `Cn1cnc2c1c(=O)[nH]c(=O)n2C`, in assay [1], the Potency is > 46 µM and > 20.6 µM. The call in assay [2] was inactive. For the same compound, the Potency entry in assay [10] is “inactive”.

The values are drawn from PubChem BioAssay (NCATS).
